Data published in the supplement of paper PMC3334620.
Whole data set: some 33,000 sequences, median “E-score (-0.5 to 0.5)” near -0.0059, cut for the highest 2% near 0.26. Many of the other results were omitted from the sample, so the highest values are more common in it than they were.

Each sequence was assayed against T1, Cin5 (UniProt P40917) (assay: PBM E-score (8-mer binding enrichment) (E-score (-0.5 to 0.5)); higher = stronger / more preferred TF binding). Conditions: protein concentration: 100 nM; construct: GST-full length.
T1 sequence: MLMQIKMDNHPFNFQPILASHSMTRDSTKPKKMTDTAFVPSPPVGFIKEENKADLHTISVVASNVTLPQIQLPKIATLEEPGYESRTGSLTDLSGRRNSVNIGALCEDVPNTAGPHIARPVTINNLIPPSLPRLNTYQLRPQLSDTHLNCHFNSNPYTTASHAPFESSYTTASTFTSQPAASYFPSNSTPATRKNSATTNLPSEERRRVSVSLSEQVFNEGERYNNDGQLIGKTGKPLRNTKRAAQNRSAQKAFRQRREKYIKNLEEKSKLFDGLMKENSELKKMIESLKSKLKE
Protocol: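 Universal 'all 10-mer' protein binding microarrays (Agilent AMADID 015681) probed with GST-tagged S. cerevisiae TFs (full-length or DBD) made by in vitro transcription/translation (PURExpress), about 100-200 nM. Bound TF was detected with fluorescent anti-GST. Each ungapped 8-mer (which stands for itself and its reverse complement) is scored by the PBM enrichment score (E-score), a modified Wilcoxon-Mann-Whitney statistic from -0.5 to +0.5, computed with the Universal PBM Analysis Suite. Scale: above 0.35 generally sequence-specific binding.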

Sequence	PBM E-score
ACTAATTC	0.204
GTAAATCA	0.284
GAAATCAA	0.167
ATTTCCTC	0.09
TGTATTAA	0.202
CTTTTGAC	-0.0394
AGAATATA	0.105
CTCGATTC	0.119
AAAACTAT	0.2
GAACAAAA	0.278
AATCCCGA	0.26
CCTTCTGC	-0.126
ACATAAAC	0.263
CCTAATCC	0.029
ATCATTTA	0.226
ATCAATTG	0.232
GGATCAAA	0.0839
CGGGATTA	0.294
GCATCATA	0.0947
ATGTGCGA	-0.106
GAGGTCCA	-0.14
CAATGTGA	0.117
ACATCATA	0.258
CTATCTCA	-0.00021
AAACTTGT	0.0442

Sequence	PBM E-score
ATACTGAC	0.192
AATCATAC	0.206
ACCTATAA	-0.0275
ACTATCTC	0.121
ATTGTTTG	0.168
GTTATTCA	0.143
AGAATGAC	0.0989
TAATCCAA	0.283
GTTAATAA	0.186
ATCATATG	0.169
CATCGTAA	0.0929
CGCCGCAA	0.0347
TTCCGGAA	0.248
CGACACCC	-0.0488
ACGTCATG	0.228
AGTTCCGA	0.123
ACATTATC	0.289
AAGGTCGA	0.146
GAGCGGGA	-0.0794
AATGCTTA	0.276
GACGCATC	0.00795
ATGTCATC	0.142
CAATACTA	0.0648
ACAACTTA	0.184
ATATCGCC	0.0352

Sequence	PBM E-score
AATATTAG	0.215
AAGATATG	0.268
GGAATCCA	0.0132
AACGTAAA	0.21
AAATTACG	0.171
CGTAGTCA	-0.015
ACGATTAT	0.274
ATATAGTC	0.258
GATAATAA	0.199
ATCCAACA	0.0603
ACCGGGGC	-0.136
AAAATCCT	-0.223
GATATACA	0.138
TACTCCTA	0.066
TCCTTACA	-0.021
CTTATTTC	0.238
CTACAAAC	0.043
TTAGCTAA	0.343
AGTGAGTG	-0.0867
GGCCTGGA	-0.317
CTAAATCA	0.00062
CGGTTTGA	-0.0691
GTTACCAA	0.0591
ATGCTTAC	0.265
CTAAGAAA	-0.0357

Sequence	PBM E-score
AAAATGGG	-0.0874
AGGCCAGA	-0.0898
CGATCACG	0.117
TACTGAAA	0.267
GTGAGGAA	-0.138
CTATATGC	0.212
CACTATAA	-0.0724
CAATATAC	0.181
ATTACATG	0.297
AAGCAAGC	0.0852
AATCGATA	0.247
AAGCCGCG	-0.0409
AATACAAG	0.294
ACTATTCC	0.0567
AAATTAGT	0.293
CTCTATTA	0.0158
GGGACCAC	-0.174
CCTGGTAC	-0.1
GGATTGAA	0.104
CTCGCGAC	0.107
GAACTCCA	0.0209
ACGCAAAT	-0.0291
ACGTAACC	0.262
ACCTACTC	0.0706
ATCCGGAA	0.227

Sequence	PBM E-score
ACGGGCAT	-0.0832
CCAAATTA	0.187
AAACATAG	-0.0763
ATGGACGC	-0.0507
GCTTGCCA	-0.131
ACTAATCT	0.128
AAAGCTAC	-0.0407
CATATTGA	0.0883
CCTTCATC	-0.183
TAATGGAA	0.281
TGATGTAA	0.329
CAGACAAC	0.0843
CCCTAAGC	-0.145
AATTTTCC	0.289
GAACGTAA	0.297
AATGATTC	0.161
GTAATTAC	0.175
ATTTTACC	0.237
AACCTCCG	-0.183
CCGCGGGC	0.0691
CTACAAAA	0.111
AAGGCTGG	-0.277
TAATGGTA	-0.00375
CGACGTCC	0.0493
AGCTGATA	0.0998

Sequence	PBM E-score
GGTAAGAA	0.011
AGGAGAGC	-0.394
AAATATAT	0.295
ATTTTATA	0.272
AGTATAAT	0.301
GATATATC	0.1
GCAAGGGC	-0.235
ACCGCCAA	-0.0388
ACCGCCGC	-0.101
ATACAAAT	0.22
AAACAATT	0.154
ACCACAAG	-0.117
GTAATAAA	0.2
ACTAATAC	0.26
CCAATAGA	-0.01
CAACCGCC	-0.126
ATTACGGA	0.322
TACCACCA	-0.0388
ATTCCACG	0.0808
ATTATGCC	0.15
ATAGGCCG	-0.185
GGGCTAGA	-0.149
TACTATAA	0.333
ATCTAATC	0.306
CGGAGTGA	0.0979

Sequence	PBM E-score
GTAAAAGA	0.0603
CGGACGAA	0.15
CAATTCCC	0.112
ACACATAG	-0.0306
TGATAAAA	0.0968
ATGATAAC	0.262
GTATTATA	0.267
TCAGGCAA	-0.0467
TATGTCAA	0.294
ACTACGTC	0.00455
AAGCTTAA	0.164
AAGCAACA	0.162
AAACATAA	0.199
ATTAATAA	0.336
GTGACTTA	0.0722
AAGTCAAC	0.0456
CAAGCACG	-0.0414
CAATTACA	0.242
ACCCTGGA	-0.243
AATCTCAA	0.184
ACAACCCG	-0.0389
AATGCATA	0.116
ACATAACC	0.235
ATTACATA	0.355
CATGTAAG	0.13

Sequence	PBM E-score
GCGCATTA	0.147
AATAACAC	0.247
CACGGCCA	-0.145
CACATAAA	0.183
GGTAACCA	-0.151
GTAATATA	0.323
CTATGATA	0.116
AAATGTAC	0.19
CAATACAC	0.00745
CGGCATGA	0.123
AATATTTC	0.18
ATTATTTA	0.319
CGCCTCTC	-0.34
CGTAAGGC	-0.0166
AGCTATTG	0.01
CTGACTAA	0.36
GCCTTACA	-0.253
GTGTAATA	0.193
AAACAGCA	0.0422
CTTAGGTC	-0.0156
AAAAAACG	0.125
TATAAGCA	0.256
ATAACGAC	0.238
CACTCGGG	-0.117
GGCCAGGA	-0.0739

Sequence	PBM E-score
CTTACAAA	0.192
CTTTAATA	0.122
AAAAGAAT	0.257
AAACAATG	0.196
ATCTGGGC	-0.0822
CGTTGCGA	-0.0384
ACTATGTG	0.0904
ATCCTCCC	-0.103
AAACAATA	0.287
AGACATAT	0.0819
TATAGTAA	0.324
CTAATAAA	0.164
TACTTCGA	0.183
CTTTGTAA	0.115
GATATCCA	0.183
GACCGGAA	-0.0318
AACTGGGA	-0.0428
TCTAATCA	0.231
ATGTAATG	0.193
CATTACGC	0.0481
ACTATTTC	0.228
ACATTCGA	0.0628
AACATACG	0.171
ATAAGCGC	0.188
CATAATCG	0.324

Sequence	PBM E-score
GTGCATCA	0.00241
ACAGTTGG	0.016
GGTATTTA	0.0824
CCTTAGGA	0.0118
CGATCGCC	0.0437
ATGCGCAT	0.332
CAAGGTGA	-0.0314
GCTCTTAC	0.021
GTAGTCAC	-0.185
CTACGTAA	0.24
ATATTCCA	0.274
ACATAATC	0.445
AGATATGC	0.0698
AAACTCAT	0.205
GTAGATAA	0.28
CCATTATC	0.0699
CGACGAAG	-0.0192
AGTACATC	0.0156
CTTGTTTC	0.0494
ACACATAA	0.274
AGCAAGGC	-0.0671
AAATATCA	0.179
CCCGATAG	-0.0593
CTGATGAA	0.0259
ATGACGCA	0.195

Sequence	PBM E-score
GTGTAGGA	-0.0437
ACAGTAGG	-0.00703
TAACATAA	0.317
CTTACACA	0.259
ATTACTAA	0.334
ATTATATA	0.333
ACCCCTCT	-0.17
AATATCGA	0.326
GATTATGC	0.172
ACATAATG	0.204
CATCATAA	0.139
CGAGCATC	0.0462
CTATTACC	-0.0809
ACCGCGCA	0.151
CAGAACGA	0.0474
GGATATTA	0.143
GGTTACAA	0.0628
TAAGAAGA	0.122
ATTACCAG	0.18
GCACCGGC	-0.178
ATTGTTAA	0.0779
GCTTCTAA	-0.109
GACCCATA	0.222
GATATTAA	0.282
ATATCGAT	0.265

Sequence	PBM E-score
ATGAATGA	0.143
CAATCAAA	0.151
GTGACGTA	0.204
AGTATATG	0.183
ACTAATAT	0.234
ATATATTA	0.272
AGCCATCA	0.131
CGATATGA	0.0193
ATTAGATG	0.239
CGTGCTTA	0.273
GTAACGTA	0.129
GACAGACA	0.16
AATTGGGC	0.0334
CGTGAAAG	-0.0748
AGCCTAAA	-0.0722
TATATAAA	0.283
TAATGACA	0.237
ACACGTAC	-0.0415
GCGTGGAA	0.106
ACCTCATC	0.0947
AACCAAAA	0.204
GCAACATA	0.0111
ACAGCGAA	-0.00314
CGAGCGCA	0.0288
ACGTTGCT	0.188

Sequence	PBM E-score
CATAAGCA	0.336
ATAAGCAC	0.175
CAAGGAGG	0.00169
GGTGCTTA	0.0985
ATGATAAA	0.188
ATGGTAGG	-0.0925
GTGACTAA	0.123
CATTGCTC	-0.157
AGCTTCCG	-0.0682
AAAATGGT	0.216
CATGATAG	0.0148
GTTAATCA	0.239
CGGGATTC	0.0661
CGTAGATA	0.0684
AAGTTGTA	0.178
CGTGATTA	0.273
AAATGATA	0.279
TAAGGCAA	0.0779
GCACTACC	-0.00786
GTTAACAA	0.17
ACGTAAGT	0.25
ATCAAGCA	0.114
ACCCTTAG	-0.101
CACATACA	9e-05
AGATATGG	0.26

Sequence	PBM E-score
CAAGCCTA	-0.16
AGCTACCT	-0.0535
CCGACCGG	-0.211
TAAGCACA	0.314
GCCGTGAC	-0.0205
CCTCACGC	0.0561
AGAGCCTG	-0.163
GACGTCCC	-0.0301
ATTAACTG	0.237
ACAATACA	0.144
GCGGCGCC	0.115
GTATTCGA	-0.0476
CGGGAACG	-0.00694
TAATAGTA	0.228
GTGGAAGA	-0.192
AAATAATG	0.21
ATATTTGC	0.209
CAATATAG	0.225
CGGAACAA	0.302
